In PubChem BioAssay (NCI):
The panel holds about 83,000 compounds, 20% with a hit somewhere; the sample as a whole holds those more often.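 Note: values are percent growth. 100 is the growth of untreated cells, values between 100 and 0 indicate rising inhibition; between -100 and 0 indicates cell death.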

Key:
Assay in all cases: NCI-60 one-dose screen, 48 h (100 = growth as untreated, 0 = no growth, -100 = all killed)
Conditions in all cases: 10 µM; active means growth percent below 10; inactive means the rest
NCI-H23 lung = tested on: NCI-H23 lung
NCI-H226 lung = tested on: NCI-H226 lung
NCI-H322M lung = tested on: NCI-H322M lung
HOP-62 NSCLC = tested on: HOP-62 NSCLC
NCI-H460 lung = tested on: NCI-H460 lung
HOP-92 NSCLC = tested on: HOP-92 NSCLC
NCI-H522 lung = tested on: NCI-H522 lung
A549/ATCC NSCLC = tested on: A549/ATCC NSCLC
786-0 renal = tested on: 786-0 renal
COLO 205 colon = tested on: COLO 205 colon
DU-145 prostate = tested on: DU-145 prostate
K-562 leukemia = tested on: K-562 leukemia
MALME-3M melanoma = tested on: MALME-3M melanoma
RXF 393 renal = tested on: RXF 393 renal
SF-268 CNS = tested on: SF-268 CNS
SF-295 CNS = tested on: SF-295 CNS
SF-539 CNS = tested on: SF-539 CNS
UACC-257 melanoma = tested on: UACC-257 melanoma
M14 melanoma = tested on: M14 melanoma
MDA-MB-231 breast = tested on: MDA-MB-231 breast

Measured: growth

Cc1cc2nc(CC(=O)c3ccccc3)c(=O)[nH]c2cc1C
inactive: NCI-H23 lung 84% | NCI-H226 lung 87% | NCI-H322M lung 98.7% | HOP-62 NSCLC 96.2% | NCI-H460 lung 97.9% | HOP-92 NSCLC 88.5% | NCI-H522 lung 81.2% | A549/ATCC NSCLC 105% | 786-0 renal 98.3% | COLO 205 colon 114% | DU-145 prostate 112% | K-562 leukemia 90.1% | MALME-3M melanoma 101% | RXF 393 renal 101% | SF-268 CNS 108% | SF-295 CNS 89.8% | SF-539 CNS 95.6% | UACC-257 melanoma 106% | M14 melanoma 87.2%

COC(=O)C(C)Oc1ccc(OC#N)cc1 (configuration not stated)
inactive: NCI-H23 lung 95% | NCI-H226 lung 97.3% | NCI-H322M lung 100% | HOP-62 NSCLC 98.2% | NCI-H460 lung 103% | HOP-92 NSCLC 95.3% | NCI-H522 lung 103% | A549/ATCC NSCLC 99.4% | 786-0 renal 102% | COLO 205 colon 107% | DU-145 prostate 105% | K-562 leukemia 94.1% | MALME-3M melanoma 93.1% | RXF 393 renal 101% | SF-268 CNS 98.9% | SF-295 CNS 96.3% | SF-539 CNS 94.6% | UACC-257 melanoma 104% | M14 melanoma 101%

CC(=O)c1ccc(C(C)(C)C)cc1
inactive: NCI-H23 lung 95.7% | NCI-H226 lung 98.4% | NCI-H322M lung 104% | HOP-62 NSCLC 91.9% | NCI-H460 lung 106% | HOP-92 NSCLC 80.6% | NCI-H522 lung 99.6% | A549/ATCC NSCLC 101% | 786-0 renal 100% | DU-145 prostate 105% | K-562 leukemia 103% | MALME-3M melanoma 102% | MDA-MB-231 breast 107% | RXF 393 renal 95.2% | SF-268 CNS 102% | SF-295 CNS 97.6% | SF-539 CNS 94.3% | UACC-257 melanoma 97.2%

Cc1cccc(C(=O)N(C(C)C)C(C)C)c1
inactive: NCI-H23 lung 102% | NCI-H226 lung 87.7% | NCI-H322M lung 104% | HOP-62 NSCLC 86.4% | NCI-H460 lung 99.2% | HOP-92 NSCLC 79.6% | NCI-H522 lung 79.9% | A549/ATCC NSCLC 86.3% | 786-0 renal 99.7% | DU-145 prostate 103% | K-562 leukemia 104% | MALME-3M melanoma 95.5% | MDA-MB-231 breast 109% | RXF 393 renal 107% | SF-268 CNS 99% | SF-295 CNS 90.4% | SF-539 CNS 96.3% | UACC-257 melanoma 87.3% | M14 melanoma 96.1%

COc1ccc(NC(=O)CCl)cc1
inactive: NCI-H23 lung 61.7% | NCI-H226 lung 82.5% | NCI-H322M lung 99.1% | HOP-62 NSCLC 81.1% | NCI-H460 lung 83.1% | HOP-92 NSCLC 87.3% | NCI-H522 lung 47.8% | A549/ATCC NSCLC 84.6% | 786-0 renal 80.7% | DU-145 prostate 94.6% | K-562 leukemia 93.4% | MALME-3M melanoma 88.6% | MDA-MB-231 breast 81.6% | RXF 393 renal 69.7% | SF-268 CNS 73.3% | SF-295 CNS 101% | SF-539 CNS 83.5% | UACC-257 melanoma 60.4% | M14 melanoma 75.1%

O=C(CC(=O)c1ccccc1O)c1ccccc1
inactive: NCI-H23 lung 80.8% | NCI-H226 lung 88.6% | NCI-H322M lung 103% | HOP-62 NSCLC 77.2% | NCI-H460 lung 88.8% | HOP-92 NSCLC 100% | NCI-H522 lung 83.1% | A549/ATCC NSCLC 89.8% | 786-0 renal 89.5% | COLO 205 colon 101% | DU-145 prostate 91.8% | MALME-3M melanoma 115% | MDA-MB-231 breast 91.1% | RXF 393 renal 103% | SF-268 CNS 90.7% | SF-295 CNS 89.5% | SF-539 CNS 95.5% | UACC-257 melanoma 95.7% | M14 melanoma 97.4%

CC(C)COC(=O)COC(=O)OCCOCCOC(=O)OCC(=O)OCC(C)C
inactive: NCI-H23 lung 100% | NCI-H226 lung 100% | NCI-H322M lung 118% | HOP-62 NSCLC 98.1% | NCI-H460 lung 114% | HOP-92 NSCLC 95.7% | NCI-H522 lung 95.9% | A549/ATCC NSCLC 109% | 786-0 renal 103% | COLO 205 colon 117% | DU-145 prostate 95.3% | MALME-3M melanoma 104% | MDA-MB-231 breast 113% | RXF 393 renal 103% | SF-268 CNS 93.5% | SF-295 CNS 115% | SF-539 CNS 80.5% | UACC-257 melanoma 103%

O=C(c1ccc(Cl)cc1)c1ccccc1Cl
inactive: NCI-H23 lung 91.2% | NCI-H226 lung 99.9% | NCI-H322M lung 97.9% | HOP-62 NSCLC 93.7% | NCI-H460 lung 103% | HOP-92 NSCLC 78.2% | NCI-H522 lung 90.7% | A549/ATCC NSCLC 95.1% | 786-0 renal 93.6% | DU-145 prostate 123% | K-562 leukemia 96.8% | MALME-3M melanoma 103% | MDA-MB-231 breast 101% | RXF 393 renal 93.3% | SF-268 CNS 111% | SF-295 CNS 92.3% | SF-539 CNS 89% | UACC-257 melanoma 93.6%

CCOC(=O)C(C#N)Cc1ccccc1 (configuration not stated)
inactive: NCI-H23 lung 105% | NCI-H226 lung 112% | NCI-H322M lung 116% | HOP-62 NSCLC 116% | NCI-H460 lung 117% | HOP-92 NSCLC 101% | NCI-H522 lung 111% | A549/ATCC NSCLC 109% | 786-0 renal 109% | COLO 205 colon 123% | K-562 leukemia 125% | MALME-3M melanoma 136% | RXF 393 renal 124% | SF-268 CNS 113% | SF-295 CNS 104% | SF-539 CNS 114% | UACC-257 melanoma 117% | M14 melanoma 108%
